{"source": "PubChem BioAssay (NCATS)", "note": "Records with an inconclusive call do not appear. A call without a number means that no potency is given here. Active and inactive are the calls of the source. The call rests on the fitted dose curve; in most records, active means well fitted cell-killing curve with a large enough effect; inconclusive means small, poorly fitted or top-dose-only effect, or effect the other way; inactive means no such curve, though single readings can be large or run the other way. Potency means the concentration at half of the fitted maximal effect.", "data": [{"assay": "MultiTox-Fluor Cytotoxicity Assay - LYMP1-002 - Dead Cells (AID 960); further: nearly all actives have a fitted effect of over 60% in size", "details": "LYMP1-002 lymphoblastoid cells, dead-cell protease fluorescence; series mostly up to 46.1 µM", "excerpt": "NIH Chemical Genomics Center [NCGC]\nNIH Molecular Libraries Screening Centers Network [MLSCN]\nNational Institutes of Environmental Health Sciences [NIEHS]\nNational Toxicology Program [NTP]\nWe have developed a 1536-well cell-based assay for quantitative high throughput screening (qHTS) against a number of cell lines to determine in vitro cytotoxicity of small molecules. This particular assay uses a human lymphoblastoid cell line (LYMP1-002) purchased from Coriell Institute.\nNCGC Assay Protocol Summary:\nThe MultiTox-Fluor Cytotoxicity Assay (Promega) is a homogeneous method to simultaneously measure the relative number of live and dead cells in culture by detecting changes in cell membrane integrity. There are two fluorogenic peptide substrates in the assay reagent. Viable cells are determined when the cell-permeant substrate (GF-AFC) enters the cell and is cleaved by protease from live cells resulting in liberated fluorophore. This live-cell protease activity restricted to viable cells is proportional to cell number. The dead cells are determined by using fluorogenic cell-impermeant peptide substrate (bis-AAF-R110) which cleaved by dead cell proteases leaking from damaged cell membrane.\nUsing the MultiTox-Fluor Cytotoxicity Assay, the relative number of dead cells was measured in the lymphoblastoid cell line with complete culture medium following compound treatment for 16 hours. The assay was performed in opaque black Kalypsys 1536-well plates. In the screen, tetraoctylammonium bromide was used as positive control. Library compounds were measured for their ability to cause acute toxicity in the cell line, as reflected by an increase in dead cell protease activity, in a concentration-dependent manner. Data were normalized to the controls for basal activity (DMSO only) and 100% stimulation (15 uM tetraoctylammonium bromide). AC50 values were determined from concentration-response data modeled with the standard Hill equation.\nqHTS protocol for MultiTox-Fluor Cytotoxicity assay\n[Step] [Parameter] [Value] [Description]\n1. Reagent; 5 uL; 2500 lymphoblastoid cells/well\n2. Time; 5 hr; 37 C incubation\n4. Controls; 23 nL; Tetraoctylammonium bromide 6.4pM to 92 uM\n5. Time; 16 hr; 37 C incubation\n6. Reagent; 5 uL; MuliTox-Fluor Assay reagent\n7. Time; 60 min; Room Temperature\n8. Detection; dead-cell fluorescence (Ex/Em=485/520); EnVision plate reader\nKeywords: cytotoxicity, lymphoblastoid cell line, fluorescence, NTPHTS, NTPHTS_NCGC, NIEHS, EPA, DSSTox, MLSMR, MLSCN, NIH Roadmap, qHTS, NCGC", "values": [{"smiles": "CC(=O)[C@H]1CC[C@H]2[C@@H]3CCC4=CC(=O)CC[C@]4(C)[C@H]3CC[C@]12C", "Potency": "10 µM (active)"}, {"smiles": "Oc1ccccc1Cl", "Potency": "inactive"}, {"smiles": "c1ccc(Nc2cccc3ccccc23)cc1", "Potency": "31.6 µM (active)"}, {"smiles": "COC(=O)c1ccccc1C(=O)OC", "Potency": "inactive"}, {"smiles": "Oc1c(Cl)c(Cl)c(Cl)c(Cl)c1Cl", "Potency": "inactive"}, {"smiles": "c1ccc2c(c1)-c1cccc3cccc-2c13", "Potency": "inactive"}, {"smiles": "Oc1ccccc1O", "Potency": "20 µM (active)"}, {"smiles": "Cc1ccccc1O", "Potency": "inactive"}, {"smiles": "CCOC(=O)c1ccccc1N", "Potency": "inactive"}, {"smiles": "CC(=O)/C=C/c1ccccc1", "Potency": "inactive"}, {"smiles": "COC1=CC(=O)OC(CCc2ccc3c(c2)OCO3)C1", "note": "(stereo not drawn)", "Potency": "inactive"}, {"smiles": "O=Cc1ccccc1", "Potency": "inactive"}, {"smiles": "CCOc1cc(C=O)ccc1O", "Potency": "inactive"}]}]}
